This note sets out measurements from PubChem BioAssay (Tox21).

Structures are written as SMILES. “And” between values parts separate entries of the source, which are not always exact repeats. Identical values can stand only once. Inconclusive results are not listed. Some compounds were tested as several samples or in several runs, with calls that do not always agree. The source made the active and inactive calls. Unless noted, calls come from the whole dose curve; as a rule, active = well fitted curve in the direction sought with a large enough effect in the repeat runs; inconclusive = weak or mixed curves; inactive = no such curve, though single readings can be large; an effect the other way counts as inactive or inconclusive.

Assay [1] in a line: qHTS assay to identify small molecule agonists of the estrogen receptor beta (ER-beta) signaling pathway - cell viability counter screen (AID 1259380). Note: nearly all actives have a fitted effect of over 30% in size. Note: potency is the fitted concentration of half-maximal effect. Put shortly:
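Cells used were ER-beta-UAS-bla HEK293T in medium with 2% charcoal-stripped FBS. They were treated for 16 hr at 37C. Viability came from CellTiter-Glo luminescence.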
A general note: Quantitative high-throughput screening tests each substance at several concentrations.

Assay [2] in a line: qHTS assay to identify small molecule antagonists of the estrogen receptor beta (ER-beta) signaling pathway - cell viability counter screen (AID 1259382). Note: nearly all actives have a fitted effect of over 55% in size. Note: potency is the fitted concentration of half-maximal effect. In a few lines:
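Agonist-stimulated (1nM E2) ER-beta-UAS-bla HEK293T cells are incubated with library compounds for 16 hr at 37C. Cell viability is then assessed in the reporter-assay wells by adding CellTiter-Glo and reading luminescence after 30 min.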

The target of assay [3] is Estrogen receptor (Homo sapiens) (UniProt P03372). Description: qHTS assay to identify small molecule agonists of the estrogen receptor alpha (ER-alpha) signaling pathway in the presence of an antagonist (AID 1259383; calls by dose curve; note: top concentration of the series differs between compounds; nearly all actives have a fitted effect of over 15% in size). Put shortly: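 Using VM7Luc4E2 cells seeded 24hr before treatment, antagonist ICI-182,780 (10.0nM final) was added, followed by compounds at 15 concentrations. Plates incubated 22hr; ONE-Glo luminescence quantified reporter activity.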
Chain of Estrogen receptor (Homo sapiens) (P03372 whole entry, looked up): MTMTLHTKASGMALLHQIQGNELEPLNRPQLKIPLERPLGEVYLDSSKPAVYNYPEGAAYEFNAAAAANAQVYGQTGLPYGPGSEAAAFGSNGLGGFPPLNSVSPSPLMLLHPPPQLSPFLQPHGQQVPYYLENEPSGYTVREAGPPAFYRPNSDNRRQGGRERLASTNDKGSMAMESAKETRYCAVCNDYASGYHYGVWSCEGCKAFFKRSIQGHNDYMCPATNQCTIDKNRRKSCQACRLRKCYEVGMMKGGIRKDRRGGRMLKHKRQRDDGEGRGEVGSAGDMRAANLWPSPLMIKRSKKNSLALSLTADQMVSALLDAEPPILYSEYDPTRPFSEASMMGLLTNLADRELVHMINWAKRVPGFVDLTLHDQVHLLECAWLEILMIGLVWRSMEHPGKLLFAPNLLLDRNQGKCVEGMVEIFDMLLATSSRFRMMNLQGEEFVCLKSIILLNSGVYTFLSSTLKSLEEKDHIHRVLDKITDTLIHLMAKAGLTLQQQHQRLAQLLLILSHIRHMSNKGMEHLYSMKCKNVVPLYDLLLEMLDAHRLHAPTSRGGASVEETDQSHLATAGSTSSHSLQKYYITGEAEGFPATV

The nature of assay [4]: qHTS assay to identify small molecule agonists or antagonists of the thyroid stimulating hormone receptor (TSHR) signaling pathway - wild type cell line counter screen (AID 1259384; calls by dose curve). In a few lines: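 Wild-type Hek293 cells, 800/well, 18 h at 37C, then compound with Ro20-1724 for 30 min RT. cAMP by HTRF (cAMP-d2/anti-cAMP cryptate), 1 h RT, fluorescence read. 15 concentrations, triplicates.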

The target in assay [5] is Thyrotropin receptor (Homo sapiens) (UniProt P16473). Description: qHTS assay to identify small molecule antagonists of the thyroid stimulating hormone receptor (TSHR) signaling pathway (AID 1259385; calls by dose curve; note: nearly all actives have a fitted effect of over 20% in size). Put shortly:
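TSHR-HEK293 cells (800/well) plated 18 h, then compounds with Ro20-1724 and TSH at 1.5 ng/mL final, 30 min at room temperature. cAMP quantified by HTRF (cAMP-d2/anti-cAMP-cryptate, 1 h); 15 concentrations in triplicate.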

Assay [6] can be described thus: qHTS assay to identify small molecule agonists of the TGF-beta/Smad signaling pathway - cell viability counter screen (AID 1346829). Note: nearly all actives have a fitted effect of over 45% in size. Note: potency is the fitted concentration of half-maximal effect. In a few lines: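 Tox21 qHTS format: SBE-bla HEK 293T cells treated with DMSO-dissolved compounds for 5 hr; CellTiter-Glo luminescence after 30 min at room temperature.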
Assay [7] is described as follows: qHTS assay to identify small molecule agonists of the TGF-beta/Smad signaling pathway (AID 1346859; active = well fitted activation curve with a large enough effect in the signal ratio in the repeat runs, not every such curve was filed as active; the % refers to the signal ratio; note: series mostly up to about 77 µM). Put shortly:
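Each well held 4,000 SBE-bla HEK 293T cells incubated overnight before compound addition; 5 hr later the cleavable FRET substrate went on for 2 hr at room temperature, and fluorescence was read at two emissions.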

For assay [8], the target named is Thyrotropin-releasing hormone receptor (Homo sapiens) (UniProt P34981). Description: qHTS assay to identify small molecule antagonists of the thyrotropin-releasing hormone receptor (TRHR) signaling pathway (AID 1346877; active = well fitted inhibition curve with a large enough effect in the repeat runs, not every such curve was filed as active; note: series mostly up to about 51 µM). Put shortly:
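Screening used HEK293 cells engineered with TRHR, with a brief 5 min room-temperature compound exposure preceding addition of TRH to 1 nM. The read-out was kinetic calcium-dye fluorescence, concentration-response from 15 doses in triplicate.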

The target is the same in assay [9]. Kind of assay: qHTS assay to identify small molecule agonists of the thyrotropin-releasing hormone receptor (TRHR) signaling pathway (AID 1346891; calls by dose curve; note: series mostly up to about 58 µM). In a few lines: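 Screening of agonists relied on calcium signalling in HEK293 cells expressing human TRHR: dye loading 2 h at 37 °C preceded compound addition and a 3-min fluorescence time course.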
Assay [10] is described as follows: Human pregnane X receptor (PXR) small molecule agonists, qHTS cell viability counter screen (AID 1346977). Note: nearly all actives have a fitted effect of over 50% in size. Note: potency is the fitted concentration of half-maximal effect. Put shortly:
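Tox21 qHTS format; PXR-Luc HepG2, 2,000/well, charcoal-stripped FBS 5%. Cpd exposure 24hr. Read: CellTiter-Fluor fluorescence, multiplexed with luciferase.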

Assay [11] is described as follows: qHTS assay to identify small molecule agonists of the androgen receptor (AR) signaling pathway in the presence of an antagonist - cell viability counter screen (AID 1259379). Note: nearly all actives have a fitted effect of over 25% in size. Note: potency is the fitted concentration of half-maximal effect. In a few lines: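 A CellTiter-Fluor read-out measured viability of MDA-kb2 reporter cells (MMTV promoter with AR and GR response elements). Treatment: nilutamide 3.0uM final with compounds at 15 concentrations, 16 hr, 37C, 0% CO2.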

The nature of assay [12]: qHTS assay to identify small molecule agonists of the estrogen receptor alpha (ER-alpha) signaling pathway in the presence of an antagonist - cell viability counter screen (AID 1259386).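 Note: cells exposed to compounds for 22 h at 37 °C before the viability read; nearly all actives have a fitted effect of over 30% in size.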 Note: potency is the fitted concentration of half-maximal effect. In a few lines:
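ICI-182,780 at 10.0nM final accompanies the compound titration (15 concentrations, 22hr, 37C) on VM7Luc4E2 cells. The CellTiter-Fluor fluorescence readout runs in the same wells as the luciferase assay.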

Assay [13] has as its target Progesterone receptor (Homo sapiens) (UniProt P06401). Kind of assay: qHTS assay to identify small molecule agonists of the progesterone receptor (PR) signaling pathway (AID 1346784; calls by dose curve; note: nearly all actives have a fitted effect of over 30% in size). In a few lines:
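Compounds were tested for PR agonism in HEK 293T cells bearing a beta-lactamase gene under UAS control. Treatment lasted 16 hr at 37C; signal came from fluorescence of a FRET substrate.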

The target is the same in assay [14]. Kind of assay: qHTS assay to identify small molecule antagonists of the progesterone receptor (PR) signaling pathway (AID 1346795; active = well fitted inhibition curve with a large enough effect in the signal ratio in the repeat runs, not every such curve was filed as active; the % refers to the signal ratio). In a few lines: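 In HEK293T cells bearing the PR-UAS-bla reporter, compound effects on promegestone-driven (1 nM) beta-lactamase expression are assessed after 16 hr using a fluorescent FRET substrate incubated 2 hr at room temperature.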

The nature of assay [15]: qHTS assay to identify small molecule antagonists of the progesterone receptor (PR) signaling pathway - cell viability counter screen (AID 1346798). Note: nearly all actives have a fitted effect of over 50% in size. Note: potency is the fitted concentration of half-maximal effect. In a few lines:
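Following a 4 hr attachment, PR-UAS-bla HEK293T cells in charcoal-stripped FBS medium were exposed to compounds with R5020 for 16 hr; CellTiter-Glo was added and luminescence read after 30 min at room temperature.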

Assay [16] can be described thus: qHTS assay to identify small molecule agonists of the progesterone receptor (PR) signaling pathway - cell viability counter screen (AID 1346799; calls by dose curve; note: nearly all actives have a fitted effect of over 45% in size; note: potency is the fitted concentration of half-maximal effect). In a few lines: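 Here, 3,000 PR-UAS-bla HEK293T cells per well were treated with compounds for 16 hr after a 6 hr preincubation at 37C and 5% CO2; cell viability is the CellTiter-Glo luminescence signal.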
A short description of assay [17]: qHTS assay to identify small molecule antagonists of the TGF-beta/Smad signaling pathway - cell viability counter screen (AID 1346824). Note: nearly all actives have a fitted effect of over 50% in size. In a few lines:
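SBE-bla HEK 293T cells, incubated overnight, then compound plus 0.25 ng/mL TGF-beta1 (stock added) for 5 hr at 37 C. Viability was read in the same wells by CellTiter-Glo luminescence after 30 min at room temperature.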

Chain of Progesterone receptor (Homo sapiens) (P06401 whole entry, looked up): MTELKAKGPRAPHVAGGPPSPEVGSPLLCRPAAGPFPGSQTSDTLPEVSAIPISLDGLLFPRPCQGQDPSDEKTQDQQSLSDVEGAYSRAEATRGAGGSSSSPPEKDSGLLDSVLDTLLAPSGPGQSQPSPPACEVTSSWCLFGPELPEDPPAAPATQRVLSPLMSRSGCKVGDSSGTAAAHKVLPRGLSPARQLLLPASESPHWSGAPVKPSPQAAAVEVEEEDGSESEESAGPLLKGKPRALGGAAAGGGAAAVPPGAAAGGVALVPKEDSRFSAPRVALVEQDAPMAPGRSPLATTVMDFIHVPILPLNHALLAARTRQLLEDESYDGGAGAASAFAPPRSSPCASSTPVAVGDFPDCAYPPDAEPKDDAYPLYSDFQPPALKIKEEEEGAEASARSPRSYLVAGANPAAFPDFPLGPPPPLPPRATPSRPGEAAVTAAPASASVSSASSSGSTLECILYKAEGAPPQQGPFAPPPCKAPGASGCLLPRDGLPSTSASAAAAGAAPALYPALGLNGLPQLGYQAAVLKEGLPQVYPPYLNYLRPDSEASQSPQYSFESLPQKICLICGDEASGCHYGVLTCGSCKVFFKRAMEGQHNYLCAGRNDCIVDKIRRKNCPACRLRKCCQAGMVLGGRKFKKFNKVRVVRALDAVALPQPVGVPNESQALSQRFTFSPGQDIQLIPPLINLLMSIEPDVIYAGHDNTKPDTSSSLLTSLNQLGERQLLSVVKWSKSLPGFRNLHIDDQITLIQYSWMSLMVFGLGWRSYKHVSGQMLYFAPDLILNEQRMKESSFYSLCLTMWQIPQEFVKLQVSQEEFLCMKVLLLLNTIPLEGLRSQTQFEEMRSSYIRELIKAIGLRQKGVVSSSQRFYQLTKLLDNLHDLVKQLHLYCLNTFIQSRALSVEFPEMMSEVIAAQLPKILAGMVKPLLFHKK
Chain of Thyrotropin receptor (Homo sapiens) (P16473 whole entry, looked up): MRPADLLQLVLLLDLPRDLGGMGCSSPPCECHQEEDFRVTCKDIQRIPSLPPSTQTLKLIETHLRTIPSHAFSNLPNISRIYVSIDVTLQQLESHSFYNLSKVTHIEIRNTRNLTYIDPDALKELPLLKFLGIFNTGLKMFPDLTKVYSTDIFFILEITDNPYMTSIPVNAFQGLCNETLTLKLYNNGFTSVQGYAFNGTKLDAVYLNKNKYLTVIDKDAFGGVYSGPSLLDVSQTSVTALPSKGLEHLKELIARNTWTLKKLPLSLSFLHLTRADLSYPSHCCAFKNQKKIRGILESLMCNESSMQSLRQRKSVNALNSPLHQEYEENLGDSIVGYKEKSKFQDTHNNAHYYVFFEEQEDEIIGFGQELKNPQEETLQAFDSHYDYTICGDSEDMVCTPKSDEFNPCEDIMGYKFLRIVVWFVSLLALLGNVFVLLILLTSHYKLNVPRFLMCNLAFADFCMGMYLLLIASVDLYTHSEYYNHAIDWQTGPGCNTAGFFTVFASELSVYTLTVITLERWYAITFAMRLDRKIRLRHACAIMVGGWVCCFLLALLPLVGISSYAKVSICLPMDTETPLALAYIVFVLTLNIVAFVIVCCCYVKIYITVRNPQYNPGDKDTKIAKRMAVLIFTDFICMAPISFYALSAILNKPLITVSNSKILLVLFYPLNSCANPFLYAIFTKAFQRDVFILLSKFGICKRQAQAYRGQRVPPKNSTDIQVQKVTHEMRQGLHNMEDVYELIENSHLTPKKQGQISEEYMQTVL
Chain of Thyrotropin-releasing hormone receptor (Homo sapiens) (P34981 whole entry, looked up): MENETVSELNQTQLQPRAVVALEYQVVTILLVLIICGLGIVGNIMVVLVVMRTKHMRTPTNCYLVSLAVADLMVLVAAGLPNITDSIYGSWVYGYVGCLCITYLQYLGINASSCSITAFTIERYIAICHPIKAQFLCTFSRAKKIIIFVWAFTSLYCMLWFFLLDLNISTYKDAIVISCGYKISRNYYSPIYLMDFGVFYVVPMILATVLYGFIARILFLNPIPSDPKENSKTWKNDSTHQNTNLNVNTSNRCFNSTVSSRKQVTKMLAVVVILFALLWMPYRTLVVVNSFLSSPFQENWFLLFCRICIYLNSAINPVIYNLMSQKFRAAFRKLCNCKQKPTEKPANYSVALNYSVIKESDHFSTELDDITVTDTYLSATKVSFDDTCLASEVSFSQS

For the compound `C=C1CC[C@H](O)C/C1=C\C=C1/CCC[C@]2(C)[C@@H]([C@H](C)CCCC(C)C)CC[C@@H]12`, the values for the Potency in assay [1] and in [2] were 42.9 µM (active) and 30.4 µM (active), respectively. In addition, the Potency result in assay [3], in assay [4], in [5], in assay [6], in assay [8] and in assay [9] was “inactive” in each case. In [10], the Potency result is “inactive”. Besides, the call in [7] was inactive.

For the compound `C[C@](N)(Cc1ccc(O)c(O)c1)C(=O)O`, the Potency result in assay [11], in assay [1], in assay [2], in assay [13], in assay [14] and in [15] was “inactive” throughout. Moreover, the Potency result in assay [16], in assay [6], in assay [8], in assay [9] and in [10] was “inactive” in each case. The Potency entry in [12] was “inactive and 54.3 µM (active)”. Also, the call in assay [7] was inactive.

In the case of `O=C1c2c(O)cccc2Cc2cccc(O)c21`, the Potency result in assay [11], in [1], in assay [2], in [4], in [5] and in assay [12] was “inactive” each time. Further, the Potency entry in assay [13], in assay [14], in [15], in assay [16], in [6] and in [10] was “inactive” each time. Further, the call in [7] was inactive.

`CC(=O)CC(c1ccccc1)c1c(O)c2ccccc2oc1=O` (configuration not stated): the Potency result in assay [11], in assay [1], in assay [2], in assay [12], in [13] and in [14] was “inactive” each time. In addition, the Potency entry in assay [15], in assay [16], in [17], in assay [6] and in assay [10] was “inactive” each time. Further, the call in assay [7] was inactive.

On to `CCCCCCCCCCCC[N+](C)(C)Cc1ccccc1`, for which the Potency in assay [11] was 23.9 µM (active) and 33.3 µM (active) and 26.6 µM (active); in assay [1], 30 µM (active) and 29.7 µM (active) and 10.6 µM (active); in [2], 26.8 µM (active) and 37.4 µM (active) and 11.9 µM (active); in assay [12], 67.3 µM (active) and 74.5 µM (active) and inactive; in [15], 29.7 µM (active) and 33.5 µM (active); in assay [16], 8.47 µM (active) and 8.36 µM (active) and 10.6 µM (active). Also, the Potency was 48 µM (active) and 29.9 µM (active) in assay [6]; 52.8 µM (active) in assay [10]. In addition, the Potency entry in assay [4], in assay [5], in assay [8] and in assay [9] was “inactive” in each case. Besides, the call in assay [7] was inactive.

`Oc1ccccc1`: the Potency result in [11], in assay [1], in [2], in assay [4], in [5] and in [12] was “inactive” in each case. For the same compound, the Potency result in [15], in assay [16], in assay [6] and in [10] was “inactive” in each case. The result in [7] was inactive.

Regarding `CC(=O)C(=O)O`, the Potency entry in [11], in [1], in [2], in assay [4], in assay [5] and in [12] was “inactive” each time. Besides, the Potency entry in assay [13], in [14], in assay [15], in assay [6] and in [10] was “inactive” each time. Further, in assay [16], the Potency entry was “inactive and 34.4 µM (active)”. Besides, in assay [7], the result was inactive.

Consider `Cn1c(=O)c2c(ncn2C)n(C)c1=O`, for which the Potency is 55.1 µM (active) and inactive in assay [11]; 61.9 µM (active) and inactive in assay [12]; 39.8 µM (active) and inactive in assay [10]. For the same compound, the Potency result in assay [1], in [2], in assay [13], in assay [14], in [15] and in assay [16] was “inactive” throughout. Besides, the Potency result in [17] and in assay [6] was “inactive” throughout. In addition, the compound was called inactive in assay [7].
